Results filed as inconclusive are left out. Where a call stands in place of a potency, no number is given. Activity calls are given as the source filed them. The call rests on the fitted dose curve; in most records, active means well fitted inhibition curve with a large enough effect; inconclusive means small, poorly fitted or top-dose-only effect; inactive means no such curve, though single readings can be large or run the other way.

The results in this text go back to PubChem BioAssay (NCATS).

This test is described as follows: qHTS assay for measurement of the activity of small molecule inhibitors on Zika virus induced Caspase-3 activity in human iPSC derived neural progenitor cells (hNPCs) (AID 1224857). Further: nearly all actives have a fitted effect of over 65% in size. The following applies: hNPCs ZIKV-induced caspase-3/7, Caspase-Glo luminescence, 6 h; series mostly up to 45.7 µM. In outline:
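Caspase-3/7 induction by a 6-hour ZIKV infection was quantified with a luminescent Caspase-Glo 3/7 reagent incubated 30 minutes at room temperature. Compounds were preincubated with hNPCs for 1 hour; inhibition was calculated against uninfected and infected control wells.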
For `CN1CCN(C2=Nc3cc(F)ccc3Cc3ccccc32)CC1`, the Potency result is “inactive”.

With `CC(=O)Nc1ccc(OC(=O)c2ccccc2OC(C)=O)cc1`, the Potency result was “inactive”.

On to `O=C(CCCN1CC=C(n2c(=O)[nH]c3ccccc32)CC1)c1ccc(F)cc1`, for which the Potency entry is “inactive”.

In the case of `COc1cc(N)c(Cl)cc1C(=O)NC1CCN(Cc2ccccc2)CC1`, the Potency entry is “inactive”.

Turning to `CCN1CCN(C(=O)N[C@@H](C(=O)N[C@@H]2C(=O)N3C(C(=O)O)=C(CSc4nnnn4C)CS[C@H]23)c2ccc(O)cc2)C(=O)C1=O`, the Potency result was “inactive”.

On to `CCc1cc(Cl)c(OC)c(C(=O)NC[C@@H]2CCCN2CC)c1O`, for which the Potency result is “inactive”.

For `CCC1Nc2cc(Cl)c(S(N)(=O)=O)cc2S(=O)(=O)N1` (stereo unspecified), the Potency entry was “inactive”.

As to `CC(=O)Nc1ccc(S(=O)(=O)Nc2ccc([N+](=O)[O-])cc2)cc1`, the Potency entry was “inactive”.

On to `CCCCNC(=O)NS(=O)(=O)c1ccc(N)cc1`, for which the Potency result is “inactive”.

In the case of `FC(F)(F)C(F)(F)C(F)(F)C(F)(F)C(F)(F)C(F)(F)C(F)(F)C(F)(F)Br`, the Potency result was “inactive”.

Consider `CC(=O)OCC(=O)[C@H]1CC[C@H]2[C@@H]3CCC4=CC(=O)CC[C@]4(C)[C@H]3CC[C@]12C`, for which the Potency entry was “inactive”.

Take `FC1(F)C(F)(F)C(F)(F)C2(F)C(F)(F)C(F)(F)C(F)(F)C(F)(F)C2(F)C1(F)F` (stereo unspecified): the Potency result was “inactive”.

As to `O=C1OC2(c3ccccc31)c1cc(Br)c(O)c(Br)c1Oc1c2cc(Br)c(O)c1Br`, the Potency entry was “inactive”.

As for `CC(C)CCCC(C)N` (stereo unspecified), the Potency entry was “inactive”.

Turning to `N[C@H](C(=O)O)[C@@H](O)c1ccc(O)c(O)c1`, the Potency entry was “inactive”.

For the molecule `CC(=O)Nc1ccc(OCC(O)CNC(C)C)cc1` (stereo unspecified), the Potency entry was “inactive”.

Turning to `O=C(N/N=C/c1ccc([N+](=O)[O-])o1)c1ccc(O)cc1`, the Potency entry is “inactive”.

Turning to `Cn1c(=O)c2[nH]c(Br)nc2n(C)c1=O`, the Potency result was “inactive”.

For the molecule `CC(C)Cc1ccc(CC(=O)O)cc1`, the Potency result was “inactive”.

Take `Nc1nc(Cl)nc2c1ncn2[C@@H]1O[C@H](CO)[C@@H](O)[C@@H]1F`: the Potency result is “inactive”.

As to `N#C/C(=C1\SCC(c2ccccc2Cl)S1)n1ccnc1` (stereo unspecified), the Potency entry is “inactive”.

Take `C/C=C/C=N/NC(=O)c1ccncc1`: the Potency result is “inactive”.

With `C[C@H]1O[C@@H](O[C@H]2CC[C@@]3(C)[C@H](CC[C@@H]4[C@@H]3C[C@@H](O)[C@]3(C)[C@@H](C5=CC(=O)OC5)CC[C@]43O)C2)C[C@H](O)[C@@H]1O[C@H]1C[C@H](O)[C@H](O[C@H]2C[C@H](O)[C@H](O[C@@H]3O[C@H](CO)[C@@H](O)[C@H](O)[C@H]3O)[C@@H](C)O2)[C@@H](C)O1`, the Potency result is “inactive”.

In the case of `CCCCCCCCCCC[C@@H](C[C@@H]1OC(=O)[C@H]1CCCCCC)OC(=O)[C@H](CC(C)C)NC=O`, the Potency entry is “inactive”.

Take `CCN(CC)CCOC(=O)C1(c2ccccc2)CCCC1`: the Potency result was “inactive”.

For the molecule `CN1CCN(c2c(F)cc3c(=O)c(C(=O)O)cn4c3c2SCC4)CC1`, the Potency result was “inactive”.

`O=C1[C@H](CC[C@H](O)c2ccc(F)cc2)[C@@H](c2ccc(O)cc2)N1c1ccc(F)cc1`: the Potency result is “inactive”.

As to `OC(C#CCN1CCCC1)(c1ccccc1)c1ccccc1`, the Potency entry was “inactive”.

Regarding `CC(C(=O)O)c1cccc(Oc2ccccc2)c1` (stereo unspecified), the Potency result is “inactive”.

As to `CC(=O)NCCCCCC(=O)O`, the Potency entry is “inactive”.

On to `OC1C(O)C(O)C(O)C(O)C1O` (stereo unspecified), for which the Potency result was “inactive”.

On to `Cc1nc(-c2ccc(Cl)cc2)oc1COC(C)(C)C(=O)O`, for which the Potency entry was “inactive”.

Consider `c1ccc(-c2nc[nH]c2-c2ccccc2)cc1`, for which the Potency entry is “inactive”.

Turning to `O=C1OC(CN2CCOCC2)CN1/N=C/c1ccc([N+](=O)[O-])o1` (stereo unspecified), the Potency result was “inactive”.

Take `NC(=S)N/N=C/c1cccnc1`: the Potency entry was “inactive”.

Consider `CCCCCCCCCCCCCC[N+](C)(C)Cc1ccccc1`, for which the Potency entry is “inactive”.
